Our source for the growth values is PubChem BioAssay (NCI).

Test systems include HT29 colon; SNB-75 CNS; SNB-19 CNS; U251 CNS; PC-3 prostate; SK-MEL-5 melanoma; UACC-62 melanoma; LOX IMVI melanoma; SK-MEL-28 melanoma; SK-MEL-2 melanoma; SN12C renal; UO-31 renal; TK-10 renal; ACHN renal; CAKI-1 renal; A498 renal; CCRF-CEM leukemia; MOLT-4 leukemia; SR leukemia.
Common to all, as to assay: NCI-60 one-dose screen, 48 h (100 = growth as untreated, 0 = no growth, -100 = all killed)
Details in all cases: 10 µM

About 83,000 compounds went through this panel and 20% of them were active in at least one assay; those are over-represented in the sample as a whole.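 Step 1: grow cells in 96-well plates. Step 2: add test compound at a single concentration. Step 3: incubate 48 h. Step 4: record percent growth.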 Values without a mark were called inactive. Active and inactive are the calls of the source. How the source made its calls: active means growth percent below 10; inactive means the rest.

`ClC(Cl)(Cl)c1nc2nccnc2[nH]1`: the growth in the experiment with HT29 colon was 102%; with SNB-75 CNS, 83.4%; with SNB-19 CNS, 102%; in the experiment on U251 CNS it was 104%; with PC-3 prostate it was 102%; with SK-MEL-5 melanoma it was 113%. The growth with UACC-62 melanoma is 107%; in the experiment with LOX IMVI melanoma it was 102%; with SK-MEL-28 melanoma, 110%; in the experiment on SK-MEL-2 melanoma, 109%; with SN12C renal, 98%; in the experiment with UO-31 renal, 80.4%. The growth with TK-10 renal was 119%; in the experiment on ACHN renal it was 103%; in the experiment with CAKI-1 renal, 87.2%; in the experiment on A498 renal it was 107%; in the experiment on CCRF-CEM leukemia it was 96.7%; in the experiment with MOLT-4 leukemia, 104%. The growth in the experiment on SR leukemia is 102%.

On to `O=C(Nc1ccc(CN2CCc3nc4cc(O)c(O)cc4cc32)cc1)c1ccc(Cl)c(Cl)c1`, for which the growth in the experiment on HT29 colon is 109%; in the experiment on SNB-75 CNS, 89.2%; with SNB-19 CNS, 96.7%; with U251 CNS it was 105%; with PC-3 prostate, 101%; in the experiment with SK-MEL-5 melanoma, 90.7%. The growth with UACC-62 melanoma was 97%; in the experiment with LOX IMVI melanoma, 104%; in the experiment with SK-MEL-28 melanoma, 96.8%; in the experiment with SK-MEL-2 melanoma, 105%; in the experiment with SN12C renal, 97.4%; in the experiment with UO-31 renal, 88.9%. Moreover, the growth was 122% with TK-10 renal; 98.2% with ACHN renal; 96.4% in the experiment with CAKI-1 renal; 103% with A498 renal; 78% with CCRF-CEM leukemia; 106% in the experiment on MOLT-4 leukemia. The growth with SR leukemia was 94.5%.

In the case of `CS(=O)(=O)Nc1ccc(Nc2c3ccccc3nc3cc(N)ccc23)cc1`, the growth in the experiment with HT29 colon was 55.9%; with SNB-75 CNS, 38.8%; with SNB-19 CNS, 22.2%; in the experiment with U251 CNS, 3.29% (active); with PC-3 prostate, 51.3%; in the experiment with SK-MEL-5 melanoma it was 5.37% (active). The growth was 40.2% with UACC-62 melanoma; 23.4% in the experiment on LOX IMVI melanoma; 42.3% in the experiment with SK-MEL-28 melanoma; 25.1% in the experiment with SK-MEL-2 melanoma; 5.31% (active) in the experiment with SN12C renal; 28.6% in the experiment with UO-31 renal. The growth is 62.3% in the experiment with TK-10 renal; 24.9% with ACHN renal; 19.9% in the experiment with CAKI-1 renal; 57.1% in the experiment with A498 renal; 5.41% (active) in the experiment with MOLT-4 leukemia; 8.53% (active) with SR leukemia.

In the case of `COc1ccc(-c2nc3sc(C4CC4)nn3c2/C=C2/C(=O)Nc3ccc(OC)cc32)cc1`, the growth in the experiment with HT29 colon is 73.2%; in the experiment with SNB-75 CNS, -2.41% (active); in the experiment on SNB-19 CNS, 66.8%; in the experiment with U251 CNS, 72.8%; in the experiment on PC-3 prostate, 58.1%; in the experiment on SK-MEL-5 melanoma, 52.8%. The growth in the experiment with UACC-62 melanoma is 44%; in the experiment with LOX IMVI melanoma, 52.1%; with SK-MEL-28 melanoma, 24.9%; in the experiment on SK-MEL-2 melanoma, 49.6%; in the experiment with SN12C renal it was 91.9%; with UO-31 renal, 75.6%. The growth in the experiment with TK-10 renal is 95.8%; in the experiment with ACHN renal it was 78%; in the experiment with CAKI-1 renal it was 78.8%; in the experiment with A498 renal, 49.4%; in the experiment on CCRF-CEM leukemia it was 75.8%; in the experiment on SR leukemia, 26.5%.

In the case of `COc1ccc(-n2c(SCc3cc(OC)c(OC)c(OC)c3)nc3ccc(C)cc3c2=O)cc1`, the growth in the experiment on HT29 colon is 21.9%; in the experiment with SNB-75 CNS it was 44.4%; with SNB-19 CNS, 83.7%; in the experiment on U251 CNS, 69.1%; in the experiment on PC-3 prostate, 75%; in the experiment with SK-MEL-5 melanoma, 54.9%. Besides, the growth in the experiment on UACC-62 melanoma is 56.7%; with LOX IMVI melanoma, 63%; with SK-MEL-28 melanoma it was 74%; in the experiment on SK-MEL-2 melanoma it was 64.8%; with SN12C renal it was 82.2%; in the experiment with UO-31 renal, 47.2%. The growth in the experiment with TK-10 renal is 94.2%; in the experiment on ACHN renal, 66.7%; in the experiment with CAKI-1 renal, 54.2%; in the experiment with A498 renal it was 38%; with MOLT-4 leukemia, 56%; with SR leukemia, 23%.

Consider `CCOC(=O)N1C/C(=C/c2ccc(F)cc2)C(=O)/C(=C/c2ccc(F)cc2)C1`, for which the growth in the experiment with HT29 colon is -58.8% (active); in the experiment with SNB-75 CNS it was 56.8%; with SNB-19 CNS, 39.6%; in the experiment on U251 CNS, -65.6% (active); in the experiment with PC-3 prostate, -25.3% (active); in the experiment with SK-MEL-5 melanoma it was -59.7% (active). The growth with UACC-62 melanoma is -56.8% (active); in the experiment with LOX IMVI melanoma, -84.5% (active); in the experiment on SK-MEL-28 melanoma, -37.4% (active); in the experiment on SK-MEL-2 melanoma, 21.7%; in the experiment with SN12C renal, -43.8% (active); in the experiment on UO-31 renal it was -55.6% (active). Also, the growth in the experiment on TK-10 renal was 2.65% (active); with ACHN renal, -28% (active); in the experiment with CAKI-1 renal it was -16% (active); with CCRF-CEM leukemia it was -1.18% (active); in the experiment with MOLT-4 leukemia, 2.2% (active); in the experiment on SR leukemia, -19.9% (active).

Consider `COc1ccc(Cl)cc1-n1nnc(-c2nc3ccccc3[nH]2)c1N`, for which the growth was 47.2% with HT29 colon; 32.5% in the experiment on SNB-75 CNS; 77% in the experiment on SNB-19 CNS; 53.2% with U251 CNS; 89.2% in the experiment with PC-3 prostate; 95.9% in the experiment with SK-MEL-5 melanoma. For the same molecule, the growth was 104% with UACC-62 melanoma; 77.4% with LOX IMVI melanoma; 100% with SK-MEL-28 melanoma; 93.2% in the experiment on SK-MEL-2 melanoma; 94.3% in the experiment with SN12C renal; 71.9% in the experiment on UO-31 renal. Besides, the growth in the experiment with TK-10 renal is 85.9%; in the experiment on ACHN renal, 51.4%; with CAKI-1 renal it was 67.7%; in the experiment with A498 renal, 89.3%; in the experiment on CCRF-CEM leukemia it was 104%; with MOLT-4 leukemia, 98.5%. For the same molecule, the growth with SR leukemia is 71.8%.

Turning to `CCCC(F)C(=O)O` (stereo not drawn), the growth is 97.5% in the experiment on HT29 colon; 99.2% in the experiment on SNB-75 CNS; 102% in the experiment with SNB-19 CNS; 95.9% in the experiment with U251 CNS; 90.5% in the experiment on PC-3 prostate; 105% in the experiment on SK-MEL-5 melanoma. For the same molecule, the growth was 100% with UACC-62 melanoma; 100% with LOX IMVI melanoma; 111% in the experiment on SK-MEL-28 melanoma; 107% with SK-MEL-2 melanoma; 100% with SN12C renal; 77.7% in the experiment with UO-31 renal. In addition, the growth was 98% in the experiment on TK-10 renal; 106% in the experiment on ACHN renal; 86.2% with CAKI-1 renal; 98.5% in the experiment on A498 renal; 94.5% in the experiment with CCRF-CEM leukemia; 93% in the experiment with MOLT-4 leukemia. Also, in the experiment with SR leukemia, the growth is 91.2%.
